Values without a mark were called inactive.
System: Vero E6 infected with SARS-CoV-2
Assay: inhibition of SARS-CoV-2 cytopathic effect; higher = more antiviral protection, active = above 15
Settings: 48 h

Q: With `COc1cc(NC(C)CCCN)c2ncccc2c1` (stereo not given) [primaquine] as the compound, how does the “inhibition of SARS-CoV-2 cytopathic effect” value (“inhibition” for short) (1 nM) read?
A: 1.68%

Q: And the “inhibition” value (8.33 nM)?
A: 2.25%

Q: What about the “inhibition” value (100 nM) of the same compound?
A: 0.83%

Q: What about the “inhibition” value (833.33 nM) of the same compound?
A: 1.27%

Q: And the “inhibition” value (10000 nM)?
A: 3.23%

Q: What does the source list for `CCNC(=O)[C@H]1O[C@@H](n2cnc3c(N)ncnc32)[C@H](O)[C@@H]1O`?
A: inhibition of SARS-CoV-2 cytopathic effect (1 nM): 3.12%; inhibition of SARS-CoV-2 cytopathic effect (8.33 nM): 1.83%; inhibition of SARS-CoV-2 cytopathic effect (100 nM): -2.78%; inhibition of SARS-CoV-2 cytopathic effect (833.33 nM): -3.3%; inhibition of SARS-CoV-2 cytopathic effect (10000 nM): -1.61%

Q: For `C[C@@]12CC[C@@H]3[C@@](CC[C@H]4[C@@]3(C)CCC[C@@]4(C)C(=O)O)(CC1=O)C2` [isosteviol], which “inhibition” value (1 nM) is on record?
A: -1.01%

Q: And the “inhibition” value (8.33 nM)?
A: 3.07%

Q: And the “inhibition” value (100 nM)?
A: -0.69%

Q: What about the “inhibition” value (833.33 nM) of the same compound?
A: 0.69%

Q: And the “inhibition” value (10000 nM)?
A: 1.55%

Q: How did the “inhibition” value (1 nM) turn out when `c1ccc(NCc2ccc(CNc3ccccn3)cc2)nc1` was run?
A: 0.1%

Q: What about the “inhibition” value (8.33 nM) of the same compound?
A: 0.65%

Q: And the “inhibition” value (100 nM)?
A: -3.43%

Q: What about the “inhibition” value (833.33 nM) of the same compound?
A: -0.24%

Q: What about the “inhibition” value (10000 nM) of the same compound?
A: -0.68%

Q: Which results are given for `CCOC(=O)[C@H](CCc1ccccc1)N[C@@H](C)C(=O)N1[C@H](C(=O)O)C[C@H]2CCCC[C@@H]21` [trandolapril]?
A: inhibition of SARS-CoV-2 cytopathic effect (1 nM): -1.1%; inhibition of SARS-CoV-2 cytopathic effect (8.33 nM): -1.62%; inhibition of SARS-CoV-2 cytopathic effect (100 nM): -0.26%; inhibition of SARS-CoV-2 cytopathic effect (833.33 nM): -0.12%; inhibition of SARS-CoV-2 cytopathic effect (10000 nM): 1.62%

Q: With `C1=Cc2cccc(OCC3CNCCO3)c2C1` (stereo not given) [indeloxazine] as the compound, how does the “inhibition” value (1 nM) read?
A: 1.29%

Q: What about the “inhibition” value (8.33 nM) of the same compound?
A: 2.5%

Q: And the “inhibition” value (100 nM)?
A: 1.2%

Q: What about the “inhibition” value (833.33 nM) of the same compound?
A: 0.43%

Q: What about the “inhibition” value (10000 nM) of the same compound?
A: -0.62%

Q: With `CNc1cc(OC)c(C(=O)NC2CCN(Cc3ccccc3)C2C)cc1Cl` (stereo not given) [nemonapride] as the compound, how does the “inhibition” value (1 nM) read?
A: -1.01%

Q: And the “inhibition” value (8.33 nM)?
A: 2.19%

Q: And the “inhibition” value (100 nM)?
A: 0.65%

Q: What about the “inhibition” value (833.33 nM) of the same compound?
A: -1.52%

Q: And the “inhibition” value (10000 nM)?
A: 2.33%

Q: How did the “inhibition” value (1 nM) turn out when `NC[C@@H]1O[C@H](O[C@@H]2[C@@H](CO)OC(O[C@@H]3[C@@H](O)[C@H](N)C[C@H](N)[C@H]3OC3O[C@H](CN)[C@@H](O)[C@H](O)[C@H]3N)[C@@H]2O)[C@H](N)[C@@H](O)[C@@H]1O` (stereo not given in full) was run?
A: -1.31%

Q: And the “inhibition” value (8.33 nM)?
A: -1.2%

Q: What about the “inhibition” value (100 nM) of the same compound?
A: 0.22%

Q: What about the “inhibition” value (833.33 nM) of the same compound?
A: 1.17%

Q: What about the “inhibition” value (10000 nM) of the same compound?
A: -0.07%

Q: For `Nc1ccc(C(=O)O)c(O)c1` [aminosalicylate], which “inhibition” value (1 nM) is on record?
A: -3.85%

Q: What about the “inhibition” value (8.33 nM) of the same compound?
A: -0.82%

Q: And the “inhibition” value (100 nM)?
A: -0.9%

Q: And the “inhibition” value (833.33 nM)?
A: 0.11%

Q: What about the “inhibition” value (10000 nM) of the same compound?
A: 0.97%

Q: Which results are given for `N#C/C(=C\c1ccc(O)c(O)c1)C(=O)NCCCCc1ccccc1`?
A: inhibition of SARS-CoV-2 cytopathic effect (1 nM): 0.51%; inhibition of SARS-CoV-2 cytopathic effect (8.33 nM): 1.37%; inhibition of SARS-CoV-2 cytopathic effect (100 nM): 1.91%; inhibition of SARS-CoV-2 cytopathic effect (833.33 nM): 0.14%; inhibition of SARS-CoV-2 cytopathic effect (10000 nM): -0.03%

Q: With `CCN(CC)CCOc1ccc2c(c1)C(=O)c1cc(OCCN(CC)CC)ccc1-2` [tilorone] as the compound, how does the “inhibition” value (1 nM) read?
A: -0.99%

Q: And the “inhibition” value (8.33 nM)?
A: 0.89%

Q: And the “inhibition” value (100 nM)?
A: 1.34%

Q: What about the “inhibition” value (833.33 nM) of the same compound?
A: 0.62%

Q: And the “inhibition” value (10000 nM)?
A: 24.9% (active)

Q: How did the “inhibition” value (1 nM) turn out when `CN(C)C/C=C(/c1ccc(Br)cc1)c1cccnc1` [zimelidine] was run?
A: 0.58%

Q: And the “inhibition” value (8.33 nM)?
A: 1.8%

Q: And the “inhibition” value (100 nM)?
A: 0.96%

Q: What about the “inhibition” value (833.33 nM) of the same compound?
A: -1%

Q: What about the “inhibition” value (10000 nM) of the same compound?
A: -1.69%

Q: What does the source list for `C=Cc1c(C)c2cc3nc(c(CC(=O)O)c4[n-]c(cc5nc(cc1[n-]2)C(C)=C5CC)c(C)c4C(=O)O)[C@@H](CCC(=O)O)[C@@H]3C.[Cu+2]` [chlorophyllin-copper]?
A: inhibition of SARS-CoV-2 cytopathic effect (1 nM): -0.37%; inhibition of SARS-CoV-2 cytopathic effect (8.33 nM): 2.9%; inhibition of SARS-CoV-2 cytopathic effect (100 nM): -1.68%; inhibition of SARS-CoV-2 cytopathic effect (833.33 nM): -0.25%; inhibition of SARS-CoV-2 cytopathic effect (10000 nM): -2.81%

Q: Which results are given for `Cc1c(NC(=O)N2CCOCC2)ccc2c1c1ccccc1n2C(C)C`?
A: inhibition of SARS-CoV-2 cytopathic effect (1 nM): 0.94%; inhibition of SARS-CoV-2 cytopathic effect (8.33 nM): -0.34%; inhibition of SARS-CoV-2 cytopathic effect (100 nM): -2.07%; inhibition of SARS-CoV-2 cytopathic effect (833.33 nM): 2.48%; inhibition of SARS-CoV-2 cytopathic effect (10000 nM): 0.62%

Q: Which “inhibition” value (1 nM) does the source give for `N#CC1(c2ccc(NC(=O)c3cccnc3NCc3ccncc3)cc2)CCCC1` [apatinib] here?
A: 1.27%

Q: And the “inhibition” value (8.33 nM)?
A: 0.67%

Q: And the “inhibition” value (100 nM)?
A: 0.81%

Q: And the “inhibition” value (833.33 nM)?
A: 0.23%

Q: And the “inhibition” value (10000 nM)?
A: -0.18%

Q: For `CN1CC(=O)NC1=N` [creatinine], which “inhibition” value (1 nM) is on record?
A: 1.26%

Q: What about the “inhibition” value (8.33 nM) of the same compound?
A: 1.05%

Q: And the “inhibition” value (100 nM)?
A: -2.37%

Q: And the “inhibition” value (833.33 nM)?
A: 1.18%

Q: And the “inhibition” value (10000 nM)?
A: -1.05%

Q: What does the source list for `N.N.O=C([O-])C[O-].[Pt+2]` [nedaplatin]?
A: inhibition of SARS-CoV-2 cytopathic effect (1 nM): -3.28%; inhibition of SARS-CoV-2 cytopathic effect (8.33 nM): -2.76%; inhibition of SARS-CoV-2 cytopathic effect (100 nM): -0.64%; inhibition of SARS-CoV-2 cytopathic effect (833.33 nM): -1.21%; inhibition of SARS-CoV-2 cytopathic effect (10000 nM): -2.85%

Q: What does the source list for `Brc1c(Br)c(Br)c2[nH]nnc2c1Br` [4,5,6,7-tetrabromobenzotriazole]?
A: inhibition of SARS-CoV-2 cytopathic effect (1 nM): 1.42%; inhibition of SARS-CoV-2 cytopathic effect (8.33 nM): 3.75%; inhibition of SARS-CoV-2 cytopathic effect (100 nM): -0.07%; inhibition of SARS-CoV-2 cytopathic effect (833.33 nM): 1.63%; inhibition of SARS-CoV-2 cytopathic effect (10000 nM): 3.61%
